The source of these data is PubChem BioAssay (Tox21).

“And” between values parts separate entries of the source, which are not always exact repeats. Equal entries are not always repeated. Results filed as inconclusive are left out. The source holds several records for some structures; these can differ, active in one and inactive in another. The source made the active and inactive calls. Unless noted, calls follow the shape of the dose curve; as a rule, active = well fitted curve in the direction sought with a large enough effect in the repeat runs; inconclusive = weak or mixed curves; inactive = no such curve, though single readings can be large; an effect the other way counts as inactive or inconclusive.

The target in assay [1] is Thyrotropin receptor (Homo sapiens) (UniProt P16473). Nature of the assay: qHTS assay to identify small molecule agonists of the thyroid stimulating hormone receptor (TSHR) signaling pathway (AID 1224843; calls by dose curve; also: nearly all actives have a fitted effect of over 45% in size; also: potency is read from the fitted curve at half-maximal effect). In short, it runs like this:
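TSHR-HEK293 cells in agonist mode, 30 min room-temperature step, then cAMP measured by competitive HTRF (cAMP-d2 with anti-cAMP cryptate) after 1 h at room temperature. Tested at 15 concentrations in triplicate.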

The nature of assay [2]: qHTS assay to identify small molecule agonists of the hypoxia (HIF-1) signaling pathway - cell viability counter screen (AID 1224844; calls by dose curve; also: nearly all actives have a fitted effect of over 50% in size). The gist of the method:
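Luminescent ATP content (CellTiter-Glo, 30 min, room temperature) served as the viability measure in HRE-bla ME-180 cells exposed to compounds for 17 hrs in low-serum medium (0.5% dialyzed FBS).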
For orientation: In qHTS, concentration-response curves come from the screen itself.

A short description of assay [3]: qHTS assay to identify small molecule agonists of H2AX (AID 1224845; active = well fitted activation curve with a large enough effect in the signal ratio in the repeat runs, not every such curve was filed as active; the % refers to the signal ratio). In short, it runs like this:
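Wild-type CHO-K1 cells, plated overnight, exposed 3hr at 37C to 15 concentrations (0.76% DMSO final). Lysed, then HTRF anti-pH2AX (S139) cryptate and anti-H2AX-d2 antibodies, 24 hr room temperature; 665/620 nm emission read.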

Assay [4] is described as follows: qHTS assay to identify small molecule agonists of the hypoxia (HIF-1) signaling pathway (AID 1224846; active = well fitted activation curve with a large enough effect in the signal ratio in the repeat runs, not every such curve was filed as active; the % refers to the signal ratio). The gist of the method:
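Measured by blue/green FRET after loading CCF4-AM: beta-lactamase expressed from a hypoxia response element in ME-180 cells. Test agents were delivered in DMSO and left 17 hrs; cells had been plated 5 hrs earlier in low-serum (0.5% dialyzed FBS) medium.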

The nature of assay [5]: qHTS assay to identify small molecule agonists of H2AX - cell viability counter screen (AID 1224847; calls by dose curve; also: top concentration of the series differs between compounds; nearly all actives have a fitted effect of over 30% in size). In short, it runs like this: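 CHO-K1 wt, 1000 cells/well, o/n 37C; cpds 15 conc, 3 h 37C, 0.76% DMSO; CellTiter-Glo, 30 min RT, luminescence.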
A short description of assay [6]: qHTS RealTime-Glo MT Cell Viability Assay in HepG2 cells - 24 hour (AID 1224867). Also: nearly all actives have a fitted effect of over 50% in size. The gist of the method:
(§1)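 HepG2 cells (600/well) were dispensed with RealTime-Glo reagents, incubated 5 h at 37 °C, then treated with compounds in DMSO for up to 40 h. Nonlytic NanoLuc luminescence reflecting viable cells was read at each stated time point.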

The nature of assay [7]: qHTS RealTime-Glo MT Cell Viability Assay in HEK293 cells - 32 hour (AID 1224868). Also: nearly all actives have a fitted effect of over 50% in size. Also: potency is read from the fitted curve at half-maximal effect. In short, it runs like this:
(§2)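 HEK293 cells seeded with NanoLuc/prosubstrate reagent, rested 5 h at 37 C, then dosed and kept at 37 C up to 40 h. Nonlytic real-time luminescence from viable cells read at 0, 8, 16, 24, 32 and 40 h.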

A short description of assay [8]: A CellTox Green Cytotoxicity Assay to monitor cytotoxicity in HEK293 cells - 0 hour (AID 1224869). Also: nearly all actives have a fitted effect of over 50% in size. In short, it runs like this: (§3)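 Each value comes from one timepoint of a single continuous run in which HEK293 cells with CellTox Green were exposed to compound for up to 40 h at 37 C, dye fluorescence rising with cell death.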
A short description of assay [9]: qHTS RealTime-Glo MT Cell Viability Assay in HepG2 cells - 40 hour (AID 1224870). Also: nearly all actives have a fitted effect of over 50% in size. In short, it runs like this: (§4)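 HepG2 cells (600/well) mixed with RealTime-Glo MT reagent, settled 5 h at 37 C/5% CO2 before compound addition. Nonlytic NanoLuc luminescence from viable-cell prosubstrate reduction read repeatedly during 40 h treatment at 37 C.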
Assay [10] in a line: A CellTox Green Cytotoxicity Assay to monitor cytotoxicity in HEK293 cells - 40 hour (AID 1224871). Also: nearly all actives have a fitted effect of over 45% in size. The gist of the method:
as §3

The nature of assay [11]: qHTS RealTime-Glo MT Cell Viability Assay in HEK293 cells - 16 hour (AID 1224872). Also: nearly all actives have a fitted effect of over 50% in size. Also: potency is read from the fitted curve at half-maximal effect. The gist of the method:
as §2

Assay [12] in a line: qHTS RealTime-Glo MT Cell Viability Assay in HepG2 cells - 8 hour (AID 1224873). Also: nearly all actives have a fitted effect of over 55% in size. The gist of the method: as §4
A short description of assay [13]: qHTS RealTime-Glo MT Cell Viability Assay in HEK293 cells - 40 hour (AID 1224874). Also: nearly all actives have a fitted effect of over 50% in size. Also: potency is read from the fitted curve at half-maximal effect. Conditions: RealTime-Glo luminescence; max response: stronger effect = lower value. The gist of the method:
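qHTS format; HEK293 cells with NanoLuc/prosubstrate reagent, 37 C/5% CO2 for 5 h pre-dosing; compounds 23 nL in DMSO; luminescence at each time point reflects viable cells.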

A short description of assay [14]: A CellTox Green Cytotoxicity Assay to monitor cytotoxicity in HEK293 cells - 24 hour (AID 1224875). Also: nearly all actives have a fitted effect of over 45% in size. The gist of the method:
as §3

Assay [15] is described as follows: A CellTox Green Cytotoxicity Assay to monitor cytotoxicity in HepG2 cells - 16 hour (AID 1224876). Also: nearly all actives have a fitted effect of over 45% in size. In short, it runs like this: (§5)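 Continuous culture of HepG2 cells with a membrane-impermeant DNA dye; rising fluorescence marks dead cells. Compound exposure lasted up to 40 h at 37 C, with reads every 8 h from 0 h.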
Assay [16] in a line: qHTS RealTime-Glo MT Cell Viability Assay in HepG2 cells - 32 hour (AID 1224877). Also: nearly all actives have a fitted effect of over 55% in size. In short, it runs like this: as §1
A short description of assay [17]: A CellTox Green Cytotoxicity Assay to monitor cytotoxicity in HepG2 cells - 24 hour (AID 1224878). Also: nearly all actives have a fitted effect of over 45% in size. Also: potency is read from the fitted curve at half-maximal effect. In short, it runs like this:
as §5

A short description of assay [18]: A CellTox Green Cytotoxicity Assay to monitor cytotoxicity in HepG2 cells - 40 hour (AID 1224879). Also: nearly all actives have a fitted effect of over 40% in size. Also: potency is read from the fitted curve at half-maximal effect. In short, it runs like this:
as §5

A short description of assay [19]: qHTS assay to identify small molecule antagonists of the estrogen related receptor (ERR) signaling pathway from Tox21 library (AID 1224848). Also: nearly all actives have a fitted effect of over 50% in size. Also: potency is read from the fitted curve at half-maximal effect. In short, it runs like this: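 ERR reporter cell line (from NTP) seeded 2,000 cells/well, rested 6 h at 37 C/5% CO2, then pin-dosed with compounds in DMSO. After 18 h at 37 C, ONE-Glo added; luminescence read after 30 min at room temperature.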

Assay [20] is described as follows: qHTS assay to identify small molecule agonists of the estrogen related receptor (ERR) signaling pathway from Tox21 library (AID 1224849; calls by dose curve; also: nearly all actives have a fitted effect of over 15% in size). Conditions: ERR reporter cell line, ONE-Glo luciferase, 18 h. In short, it runs like this: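 We plated ERR reporter cells, waited 6 h, added compounds in DMSO by pin tool and incubated them 18 h at 37 C. ONE-Glo was then added and luminescence read after 30 min.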
% is scaled to controls: 0 for no effect and ±100 for the full control effect.

Sequence of Thyrotropin receptor (Homo sapiens) (P16473 whole entry, looked up): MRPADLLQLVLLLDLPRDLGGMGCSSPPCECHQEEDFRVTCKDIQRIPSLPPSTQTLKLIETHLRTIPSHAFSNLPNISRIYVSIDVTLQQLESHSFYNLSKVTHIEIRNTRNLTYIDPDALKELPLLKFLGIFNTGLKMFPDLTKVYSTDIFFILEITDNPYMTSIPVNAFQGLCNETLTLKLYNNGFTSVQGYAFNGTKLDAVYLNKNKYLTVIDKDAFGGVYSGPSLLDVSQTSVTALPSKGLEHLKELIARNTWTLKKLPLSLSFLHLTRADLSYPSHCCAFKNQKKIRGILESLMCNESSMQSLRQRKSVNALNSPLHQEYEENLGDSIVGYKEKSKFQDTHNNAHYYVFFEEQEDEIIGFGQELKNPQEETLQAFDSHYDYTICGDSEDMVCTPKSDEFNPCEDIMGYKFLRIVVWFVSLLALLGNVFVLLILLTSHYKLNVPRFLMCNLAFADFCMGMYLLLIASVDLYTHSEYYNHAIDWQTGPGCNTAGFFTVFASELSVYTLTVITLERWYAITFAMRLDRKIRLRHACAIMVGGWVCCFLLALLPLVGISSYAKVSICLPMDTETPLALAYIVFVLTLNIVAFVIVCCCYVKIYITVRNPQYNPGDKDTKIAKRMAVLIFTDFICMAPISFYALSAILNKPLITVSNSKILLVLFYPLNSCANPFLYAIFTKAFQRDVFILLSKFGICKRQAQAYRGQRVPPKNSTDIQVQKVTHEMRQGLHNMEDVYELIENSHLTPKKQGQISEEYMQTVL

As for `CC(C)(C)CC(C)(C)c1ccc(O)c(-n2nc3ccccc3n2)c1`, the Potency is 27.7 µM (active) and 15.4 µM (active) in [1]; 49.7 µM (active) and inactive in [7]; 44.3 µM (active) and inactive in [11]; 49.7 µM (active) in assay [13]. For the same molecule, the Potency result in assay [2], in assay [3], in [5], in assay [8], in assay [10] and in assay [14] was “inactive” in each case. For the same molecule, the Potency entry in [15], in assay [17] and in assay [18] was “inactive” throughout. In addition, the molecule was classed as inactive in assay [4], in assay [6], in assay [9], in assay [12] and in assay [16]. In addition, the max response in [13] is -13.8% (inactive) and -3.1% (inactive).
On to `C=C(C)C(N)=O`, for which the Potency result in [1], in assay [2], in [3], in [5], in assay [19] and in assay [7] was “inactive” throughout. Further, the Potency entry in [8], in assay [10], in assay [11], in assay [14], in assay [15] and in assay [18] was “inactive” throughout. Also, the call in assay [4], in assay [6], in assay [9], in assay [12] and in assay [16] was inactive. Further, the activity change, positive = activation in assay [20] (at 92.4 µM (top of the series)) is 10.9% (inactive) and 3.35% (inactive). The max response in assay [13] was 4.84% (inactive) and 13.1% (inactive).
As to `COC1=CC(=O)C[C@@H](C)[C@]12Oc1c(Cl)c(OC)cc(OC)c1C2=O`, the Potency in assay [1] was 9.6 µM (active) and 17.2 µM (active); in assay [19], 4.81 µM (active) and 7.7 µM (active) and 5.96 µM (active); in assay [17] it was 38.6 µM (active) and inactive; in [18], 24.3 µM (active) and 21.9 µM (active) and 26.8 µM (active). Also, the Potency result in assay [2], in assay [3], in assay [5], in assay [7], in assay [8] and in assay [10] was “inactive” each time. Further, the Potency result in assay [11], in assay [14] and in assay [15] was “inactive” each time. Besides, the result in [4], in assay [6], in [9], in [12] and in assay [16] was inactive. Moreover, the activity change, positive = activation was -32% (inactive) in assay [20] (at 42.5 µM (top of the series)); -36.3% (inactive) and -39.4% (inactive) in [20] (at 92.4 µM (top of the series)). In [13], the max response was -25.7% (inactive).
As for `CCCCCCCCCCCCCCCCCC(=O)OCC(O)CO` (stereo unspecified), the Potency result in [1], in assay [2], in assay [3], in assay [5], in assay [7] and in [8] was “inactive” each time. In addition, the Potency entry in assay [10], in assay [11], in [14], in assay [17] and in assay [18] was “inactive” in each case. The molecule was called inactive in assay [4], in assay [6], in assay [9], in [12] and in assay [16]. For the same molecule, the max response in assay [13] was 10.4% (inactive) and 6.82% (inactive) and 1.48% (inactive).
On to `O=c1cc[nH]c(=O)[nH]1`, for which the Potency result in assay [1], in assay [2], in [3], in assay [5], in assay [19] and in assay [7] was “inactive” each time. Moreover, the Potency entry in assay [8], in [10], in [11], in [14], in assay [17] and in [18] was “inactive” each time. For the same molecule, the molecule was called inactive in [4], in assay [6], in assay [9], in [12] and in [16]. Besides, the activity change, positive = activation is 5.28% (inactive) in [20] (at 42.5 µM (top of the series)) and 0.687% (inactive) in [20] (at 92.4 µM (top of the series)). The max response in assay [13] is -9.27% (inactive) and 1.51% (inactive).
